Values joined by “and” are separate entries in the source; they are usually repeats but may differ in a detail not shown here. Equal values may be shown once. Inconclusive results are not listed. Where a structure was tested more than once in an assay, its records may differ in their call. Active and inactive are the calls of the source. Unless noted, calls follow the shape of the dose curve; as a rule, active = well fitted curve in the direction sought with a large enough effect; inconclusive = small, poorly fitted or top-dose-only effect, or another doubt; inactive = no such curve, though single readings can be large; an effect the other way counts as inactive or inconclusive.

From PubChem BioAssay (NCATS) come the findings set out here.

Test [1] in a line: qHTS for Inhibitors of Plasmodium falciparum (DD2) proliferation (AID 504314). Conditions: P. falciparum Dd2 in erythrocytes, SYBR Green growth, 72 h; series mostly up to 6.11 µM. In outline:
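SYBR Green DNA-fluorescence growth assay: infected RBCs at 0.3% parasitemia, 2.5% hematocrit, 72 h compound exposure, 37C, 5% CO2; overnight lysis with dye at RT; normalized to 0.29 uM artemisinin and vehicle.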
On the technique in general: In qHTS, concentration-response curves come from the screen itself.

Test [2] in a line: qHTS for Inhibitors of Plasmodium falciparum (GB4) proliferation (AID 504315). Also: nearly all actives have a fitted effect of over 50% in size. The note with it: P. falciparum GB4 in erythrocytes, SYBR Green DNA, 72 h; series mostly up to 6.7 µM. Put shortly: (§1)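 Parasite growth measured as SYBR Green DNA fluorescence (ex 485, em 535 nm) after overnight lysis following 72 h culture at 37 °C, 0.3% parasitemia, 2.5% hematocrit. Values normalized against DMSO and 0.29 uM artemisinin controls, with plate-stack correction.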

A short description of test [3]: qHTS for Inhibitors of Plasmodium falciparum (7G8) proliferation (AID 504316). Also: nearly all actives have a fitted effect of over 65% in size. The note with it: P. falciparum 7G8 in erythrocytes, SYBR Green DNA, 72 h; series mostly up to 6.7 µM. In outline: as §1
Test [4] is described as follows: qHTS for Inhibitors of Plasmodium falciparum (HB3) proliferation (AID 504318). Also: nearly all actives have a fitted effect of over 60% in size. Conditions: P. falciparum HB3 in erythrocytes, SYBR Green DNA, 72 h; series mostly up to 7.21 µM. Put shortly: as §1
The nature of test [5]: qHTS for Inhibitors of Plasmodium falciparum (CP250) proliferation (AID 504320). The note with it: P. falciparum CP250 in erythrocytes, SYBR Green DNA, 72 h; series mostly up to 6.7 µM. In outline: as §1
Test [6] addresses Atrial natriuretic peptide receptor 1 (Homo sapiens) (UniProt P16066). The experiment in a line: Natriuretic polypeptide receptor (hNpr1) antagonism - Pilot CMLD screen (AID 1347052; calls by dose curve;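 also: cGMP level read as GloSensor luciferase luminescence after agonist stimulation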). The note with it: HEK293 hNpr1 GloSensor cGMP luminescence, ANP-stimulated; series mostly up to 9.22 µM.
Potency is read from the fitted curve at half-maximal effect.

Sequence of Atrial natriuretic peptide receptor 1 (Homo sapiens) (P16066 whole entry, looked up): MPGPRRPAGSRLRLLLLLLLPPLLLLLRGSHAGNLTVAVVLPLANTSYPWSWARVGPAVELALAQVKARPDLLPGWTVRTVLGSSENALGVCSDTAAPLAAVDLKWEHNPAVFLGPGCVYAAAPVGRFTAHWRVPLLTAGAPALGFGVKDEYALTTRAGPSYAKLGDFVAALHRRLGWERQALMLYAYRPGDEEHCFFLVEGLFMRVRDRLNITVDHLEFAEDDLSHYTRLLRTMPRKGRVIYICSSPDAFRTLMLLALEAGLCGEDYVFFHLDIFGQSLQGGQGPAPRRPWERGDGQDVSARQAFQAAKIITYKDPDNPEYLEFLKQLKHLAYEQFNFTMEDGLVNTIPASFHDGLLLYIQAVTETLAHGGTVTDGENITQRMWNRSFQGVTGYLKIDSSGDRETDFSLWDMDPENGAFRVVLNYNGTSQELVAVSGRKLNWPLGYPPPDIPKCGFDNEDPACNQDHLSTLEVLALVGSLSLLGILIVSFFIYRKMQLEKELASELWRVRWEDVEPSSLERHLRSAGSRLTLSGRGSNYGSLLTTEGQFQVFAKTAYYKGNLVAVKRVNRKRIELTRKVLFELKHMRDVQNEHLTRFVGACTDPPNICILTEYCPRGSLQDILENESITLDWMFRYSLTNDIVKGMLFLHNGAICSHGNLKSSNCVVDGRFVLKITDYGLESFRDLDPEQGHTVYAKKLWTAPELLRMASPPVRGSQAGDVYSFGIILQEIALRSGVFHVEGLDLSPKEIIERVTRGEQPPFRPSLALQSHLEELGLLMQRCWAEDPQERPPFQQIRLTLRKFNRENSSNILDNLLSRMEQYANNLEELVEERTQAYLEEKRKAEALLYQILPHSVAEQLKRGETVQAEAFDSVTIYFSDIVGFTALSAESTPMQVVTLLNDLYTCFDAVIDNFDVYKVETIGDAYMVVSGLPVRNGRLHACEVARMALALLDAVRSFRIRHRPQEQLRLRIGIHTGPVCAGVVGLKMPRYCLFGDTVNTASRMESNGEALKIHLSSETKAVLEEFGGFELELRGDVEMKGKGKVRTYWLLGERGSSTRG

Regarding `CCN1C(=NCCCCO)NC(c2cccc(C(F)(F)F)c2)C(C(=O)OC)=C1C` (stereo not given), the Potency entry in test [1], in test [2], in test [3], in test [4], in test [5] and in test [6] was “inactive” each time.

Regarding `C=C(C)C(O)C=Cc1ccc(Br)cc1` (stereo not given), the Potency entry in test [1], in test [2], in test [3], in test [4], in test [5] and in test [6] was “inactive” each time.

Consider `COc1cc2c(cc1OC)[C@@H]1O[C@](CCCCN3C(=O)c4ccccc4C3=O)(C2)OC2=C1C(=O)CC(C)(C)C2`, for which the Potency is 753 nM (active) in test [1]; 757 nM (active) in test [2]; 301 nM (active) in test [3]; 478 nM (active) in test [4]; 1510 nM (active) in test [5]. Besides, the Potency entry in test [6] was “inactive”.

Turning to `CCOC(=O)CCN1C(=O)[C@@H]2[C@H]3[C@H](O)[C@H](O)CC(=NO[C@@H]4O[C@H](COC(C)=O)[C@@H](OC(C)=O)[C@H](OC(C)=O)[C@@H]4OC(C)=O)[C@H]3CC[C@H]2C1=O`, the Potency entry in test [1], in test [2], in test [3], in test [4], in test [5] and in test [6] was “inactive” in each case.

As to `CCOC(=O)CN1C(=O)[C@@]2(C[C@@H](C)C[C@@H](C)O2)c2ccccc21`, the Potency entry in test [1], in test [2], in test [3], in test [4], in test [5] and in test [6] was “inactive” in each case.

As for `CCN1C(=O)NC(c2ccccc2)C(C(=O)OC)=C1C` (stereo not given), the Potency entry in test [1], in test [2], in test [3], in test [4], in test [5] and in test [6] was “inactive” in each case.

As for `CC1=C[C@@H](C)OC2(C1)C(=O)N(CC1CC1)c1cccc(Br)c12` (stereo not given in full), the Potency entry in test [1], in test [2], in test [3], in test [4], in test [5] and in test [6] was “inactive” in each case.

For `COC(=O)c1cc(C(=O)OC)n2ccc3cc(OC)c(OC)cc3c12`, the Potency result in test [1], in test [2], in test [3], in test [4] and in test [5] was “inactive” each time. In addition, the Potency in test [6] is 531 nM (active).

For `CC(=O)OC[C@H]1O[C@H](CCON=C(C)CCC(=O)OC[C@H]2O[C@H](C#Cc3ccccc3)C=C[C@H]2Oc2ccc(C)cc2)C=C[C@H]1OC(C)=O`, the Potency result in test [1], in test [2], in test [3], in test [4], in test [5] and in test [6] was “inactive” each time.

`Cc1ccc(S(=O)(=O)NC(CCc2ccccc2)CC(=O)C(C)(C)C)cc1` (stereo not given): the Potency entry in test [1], in test [2], in test [3], in test [4], in test [5] and in test [6] was “inactive” each time.

In the case of `C=CCOC(=O)N[C@H](c1ccccc1)[C@H](C)C=CCC(=O)OC`, the Potency result in test [1], in test [2], in test [3], in test [4], in test [5] and in test [6] was “inactive” each time.

With `COc1ccc(C2=CC3=C(Br)C(=O)C(C)(O)C(=O)C3=CO2)cc1` (stereo not given), the Potency result in test [1], in test [2], in test [3], in test [4], in test [5] and in test [6] was “inactive” throughout.

Turning to `C=CCN=C1N[C@@H](c2ccccc2)[C@H](C(=O)OC)[C@@H](C)N1CC`, the Potency entry in test [1], in test [2], in test [3], in test [4], in test [5] and in test [6] was “inactive” throughout.

Turning to `OC[C@H]1O[C@H](C#Cc2ccc(F)cc2F)C=C[C@H]1O`, the Potency entry in test [1], in test [2], in test [3], in test [4], in test [5] and in test [6] was “inactive” in each case.

In the case of `O=C(C=Cc1cccc([N+](=O)[O-])c1)c1ccccc1`, the Potency result in test [1], in test [2], in test [3], in test [4] and in test [5] was “inactive” each time. For the same compound, in test [6], the Potency is 2990 nM (active).

Regarding `CN1c2ccccc2[C@@]2(O)C(=O)[C@@]1(C)[C@@H]1C=CCC[C@H]12`, the Potency entry in test [1], in test [2], in test [3], in test [4], in test [5] and in test [6] was “inactive” throughout.

Consider `OC[C@H]1O[C@H](C#Cc2ccccc2)C=C[C@H]1O`, for which the Potency entry in test [1], in test [2], in test [3], in test [4], in test [5] and in test [6] was “inactive” each time.

For the compound `Cc1ccccc1Nc1oc(-c2ccccc2)nc1CCc1ccccc1`, the Potency result in test [1] and in test [6] was “inactive” throughout. The Potency entry in test [2] was “inactive and 1.51 µM (active)”; in test [3] it was “inactive and 1.69 µM (active)”; in test [4], “inactive and 1.69 µM (active)”; in test [5] it was “inactive and 1.51 µM (active)”.

For `C=CCNC(=O)N1CCc2nc(CCCC)c3c(c2C1)CO[C@@H](C)C3`, the Potency entry in test [1], in test [2], in test [3], in test [4], in test [5] and in test [6] was “inactive” each time.

As to `C=CC1=C2C=C(C3CC3)N(C3CCCC3)C=C2C(=O)C(C)(OC(=O)c2ccco2)C1=O` (stereo not given), the Potency entry in test [1], in test [2], in test [3], in test [4], in test [5] and in test [6] was “inactive” in each case.
